# Measured values as given in PubChem BioAssay (Tox21).
# Results filed as inconclusive are left out. Where a call stands in place of a potency, no number is given. Unmarked numbers belong to inactive results. Active and inactive are the calls of the source. Unless noted, calls come from the whole dose curve; as a rule, active = well fitted curve in the direction sought with a large enough effect in the repeat runs; inconclusive = weak or mixed curves; inactive = no such curve, though single readings can be large; an effect the other way counts as inactive or inconclusive.
# Experiments:
# [1] = qHTS assay to identify small molecule antagonists of the estrogen related receptor (ERR) signaling pathway from Tox21 library - cell viability counter screen (AID 1224834); note: nearly all actives have a fitted effect of over 30% in size; note: potency is the fitted concentration of half-maximal effect
# Outline: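 ERR reporter cells were plated 6 h before compound addition, then exposed to test compounds in DMSO for 17.5 h at 37 C. Viability was read as CellTiter-Fluor fluorescence after a 30-minute incubation at 37 C.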
# [2] = target: Luciferin 4-monooxygenase (Photinus pyralis) (UniProt P08659); assay: qHTS assay to identify small molecule inhibitors of firefly luciferase (AID 1224835); note: nearly all actives have a fitted effect of over 25% in size; note: potency is the fitted concentration of half-maximal effect; for activity change, negative = inhibition: series mostly up to about 120 µM
# Chain of Luciferin 4-monooxygenase (Photinus pyralis) (P08659 whole entry, looked up): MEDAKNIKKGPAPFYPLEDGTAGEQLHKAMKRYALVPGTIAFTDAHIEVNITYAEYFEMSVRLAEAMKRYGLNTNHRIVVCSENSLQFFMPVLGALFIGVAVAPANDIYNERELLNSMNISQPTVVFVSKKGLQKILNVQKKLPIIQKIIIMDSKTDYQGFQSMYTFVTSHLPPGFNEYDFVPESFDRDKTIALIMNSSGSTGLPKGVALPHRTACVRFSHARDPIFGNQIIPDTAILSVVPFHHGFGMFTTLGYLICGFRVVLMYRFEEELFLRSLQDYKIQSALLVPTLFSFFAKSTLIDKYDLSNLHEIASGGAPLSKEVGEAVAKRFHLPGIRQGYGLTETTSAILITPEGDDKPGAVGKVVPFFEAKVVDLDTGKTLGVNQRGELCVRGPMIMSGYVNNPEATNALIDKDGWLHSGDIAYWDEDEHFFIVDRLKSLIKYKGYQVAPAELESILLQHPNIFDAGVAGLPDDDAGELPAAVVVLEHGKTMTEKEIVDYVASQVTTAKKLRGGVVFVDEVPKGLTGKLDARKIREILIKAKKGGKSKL
# Outline: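 Quantitative HTS format; KM concentrations of both substrates. Purified P. pyralis FLuc activity quantified from luminescence images.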
# [3] = qHTS assay to identify small molecule agonists of the constitutive androstane receptor (CAR) signaling pathway - cell viability counter screen (AID 1224836); note: series mostly up to about 92 µM; nearly all actives have a fitted effect of over 45% in size
# Outline: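 HepG2 cells stably carrying hCAR and a CYP2B6-2.2kb reporter; 15-concentration compounds plus PK11195 (final 0.75 uM), 23 hr at 37 C/5% CO2. Viability read by CellTiter-Fluor fluorescence.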
# [4] = qHTS assay to identify small molecule antagonists of the constitutive androstane receptor (CAR) signaling pathway - cell viability counter screen (AID 1224837); note: series mostly up to about 92 µM; nearly all actives have a fitted effect of over 45% in size
# Outline: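 HepG2 cells stably expressing hCAR and a CYP2B6-2.2kb reporter were plated and pre-incubated 4 hr at 37 C/5% CO2, then given compounds at 15 concentrations plus 50 nM CITCO (final). After 23 hr, viability was read by CellTiter-Fluor fluorescence.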
# [5] = target: Nuclear receptor subfamily 1 group I member 3 (Homo sapiens) (UniProt Q14994); assay: qHTS assay to identify small molecule antagonists of the constitutive androstane receptor (CAR) signaling pathway (AID 1224838); note: nearly all actives have a fitted effect of over 40% in size; note: potency is the fitted concentration of half-maximal effect
# Chain of Nuclear receptor subfamily 1 group I member 3 (Homo sapiens) (Q14994 whole entry, looked up): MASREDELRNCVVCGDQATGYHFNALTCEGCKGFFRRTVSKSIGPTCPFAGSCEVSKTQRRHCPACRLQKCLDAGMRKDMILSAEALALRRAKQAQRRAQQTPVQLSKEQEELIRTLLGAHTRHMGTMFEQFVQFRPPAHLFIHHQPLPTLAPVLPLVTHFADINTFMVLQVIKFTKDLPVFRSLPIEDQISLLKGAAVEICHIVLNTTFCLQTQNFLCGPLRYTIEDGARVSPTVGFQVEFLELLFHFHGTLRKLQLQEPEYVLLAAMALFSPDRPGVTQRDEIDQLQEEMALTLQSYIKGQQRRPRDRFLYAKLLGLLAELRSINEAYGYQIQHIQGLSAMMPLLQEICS
# Outline: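 HepG2 cells stably co-transfected with hCAR and a CYP2B6-2.2kb luciferase reporter were seeded 4 h before compound addition at 15 concentrations. Cells were stimulated with 50 nM CITCO (final) for 24 h at 37 C; luciferase luminescence was then read.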
# [6] = target: Nuclear receptor subfamily 1 group I member 3 (Homo sapiens) (UniProt Q14994); assay: qHTS assay to identify small molecule agonists of the constitutive androstane receptor (CAR) signaling pathway (AID 1224839); note: nearly all actives have a fitted effect of over 15% in size; note: potency is the fitted concentration of half-maximal effect;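 for activation: HepG2 cells stably carrying human CAR and a CYP2B6 luciferase reporter; series mostly up to about 92 µM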
# Outline: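 HepG2 cells stably co-transfected with hCAR and a CYP2B6-2.2kb luciferase reporter; compounds at 15 concentrations with 0.75 uM PK11195 present. After 24 hr at 37 C, luciferase read by ONE-Glo luminescence.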
# [7] = qHTS assay to identify small molecule antagonists of the estrogen related receptor signaling pathway with the pleiotropic PPARgamma coactivator (PGC) from Tox21 10K library - cell viability counter screen (AID 1224840; active = well fitted cell-killing curve with a large enough effect in the repeat runs, not every such curve was filed as active; note: nearly all actives have a fitted effect of over 40% in size)
# Outline: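 PGC/ERR cells were seeded at 2,000 cells/well and left 6 hours at 37 C/5% CO2 before pin-tool addition of compounds in DMSO. After 17.5 hours at 37 C, CellTiter-Fluor was added and fluorescence read 30 minutes later.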
# [8] = target: Thyrotropin receptor (Homo sapiens) (UniProt P16473); assay: qHTS assay to identify small molecule agonists of the thyroid stimulating hormone receptor (TSHR) signaling pathway (AID 1224843; calls by dose curve; note: nearly all actives have a fitted effect of over 45% in size; note: potency is the fitted concentration of half-maximal effect)
# Chain of Thyrotropin receptor (Homo sapiens) (P16473 whole entry, looked up): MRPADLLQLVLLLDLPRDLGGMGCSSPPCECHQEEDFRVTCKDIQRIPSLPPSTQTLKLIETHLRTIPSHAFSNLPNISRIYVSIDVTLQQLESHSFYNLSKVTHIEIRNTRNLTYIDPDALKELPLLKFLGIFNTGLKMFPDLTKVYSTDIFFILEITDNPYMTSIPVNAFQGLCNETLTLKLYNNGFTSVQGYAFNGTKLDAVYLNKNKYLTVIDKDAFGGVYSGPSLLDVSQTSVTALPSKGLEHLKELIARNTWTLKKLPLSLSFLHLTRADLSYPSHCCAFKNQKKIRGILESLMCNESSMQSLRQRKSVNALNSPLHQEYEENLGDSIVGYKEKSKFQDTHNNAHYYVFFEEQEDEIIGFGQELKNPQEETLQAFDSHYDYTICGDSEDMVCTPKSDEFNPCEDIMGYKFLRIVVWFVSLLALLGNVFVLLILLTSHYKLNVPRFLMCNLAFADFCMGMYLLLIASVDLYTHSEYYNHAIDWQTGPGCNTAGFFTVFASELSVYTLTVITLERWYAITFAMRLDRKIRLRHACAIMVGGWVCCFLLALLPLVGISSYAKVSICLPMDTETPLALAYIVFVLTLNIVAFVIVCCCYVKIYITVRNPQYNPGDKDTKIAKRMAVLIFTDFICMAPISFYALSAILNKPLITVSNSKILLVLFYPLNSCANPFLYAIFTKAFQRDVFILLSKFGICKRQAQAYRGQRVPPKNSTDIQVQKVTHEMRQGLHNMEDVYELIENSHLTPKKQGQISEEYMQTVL
# Outline: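 TSHR-expressing HEK293 cells (800 per well) were exposed to compounds for 30 min at room temperature. cAMP was then detected by HTRF competition with cAMP-d2 and anti-cAMP cryptate, read after 1 h at room temperature. Fifteen concentrations, triplicate.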
# [9] = qHTS assay to identify small molecule agonists of the estrogen related receptor signaling pathway with the pleiotropic PPARgamma coactivator (PGC) from Tox21 10K library (AID 1224842); note: nearly all actives have a fitted effect of over 15% in size; note: potency is the fitted concentration of half-maximal effect
# Outline: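 PGC/ERR reporter cells (NTP line) were seeded 2,000 per well, rested 6 h at 37 C/5% CO2, then pin-dosed with compounds in DMSO for 18 h at 37 C; luciferase read by One-Glo luminescence after 30 min at room temperature.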
# [10] = qHTS assay to identify small molecule antagonists of the estrogen related receptor signaling pathway with the pleiotropic PPARgamma coactivator (PGC) from Tox21 10K library (AID 1224841; call rule not given here; note: actives are mostly falling curves and most rising ones were filed inactive; nearly all actives have a fitted effect of over 50% in size; note: potency is the fitted concentration of half-maximal effect; for activity, negative = inhibition: series mostly up to about 92 µM)
# Outline: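 PGC/ERR reporter cells were seeded at 2,000 cells/well and held 6 hours at 37 C/5% CO2 before pin-tool addition of compounds in DMSO. After 18 hours at 37 C, One-Glo was added and luminescence read after 30 minutes at room temperature.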
compound,measurement,setting,value
COc1ccnc(CS(=O)c2nc3ccc(OC(F)F)cc3[nH]2)c1OC (stereo unspecified),Potency,[1],inactive
same,Potency,[2],inactive
same,Potency,[3],inactive
same,Potency,[4],inactive
same,Potency,[5],inactive
same,Potency,[6],inactive
same,Potency,[7],inactive
same,Potency,[8],inactive
Cc1oc2c(NC(=O)c3c(Cl)cccc3Cl)cccc2c1C(C)(C)O,Potency,[1],43.3 µM (active)
same,Potency,[2],inactive
same,Potency,[3],inactive
same,Potency,[4],inactive
same,Potency,[5],5.45 µM (active)
same,Potency,[6],inactive
same,Potency,[9],inactive
CCOC(=O)C(F)(F)F,Potency,[1],inactive
same,Potency,[2],inactive
same,Potency,[3],inactive
same,Potency,[4],inactive
same,Potency,[5],inactive
same,Potency,[6],inactive
same,Potency,[7],inactive
same,Potency,[8],inactive
O=C1c2ccccc2S(=O)(=O)N1CCCCN1CCN(c2ncccn2)CC1,Potency,[1],inactive
same,Potency,[2],inactive
same,Potency,[3],inactive
same,Potency,[4],inactive
same,Potency,[5],inactive
same,Potency,[6],inactive
same,Potency,[7],inactive
same,Potency,[8],inactive
O=C(c1ccc(F)cc1)C1CCN(CCn2c(=S)[nH]c3ccccc3c2=O)CC1,Potency,[1],29.8 µM (active)
same,Potency,[2],inactive
same,Potency,[3],inactive
same,Potency,[4],inactive
same,Potency,[5],inactive
same,Potency,[6],inactive
same,Potency,[10],26.6 µM (active)
same,Potency,[9],inactive
same,Potency,[8],inactive
COS(=O)(=O)C(F)(F)F,Potency,[1],inactive
same,Potency,[2],inactive
same,Potency,[3],inactive
same,Potency,[4],inactive
same,Potency,[5],inactive
same,Potency,[6],inactive
same,Potency,[7],inactive
same,Potency,[8],inactive
CN(C)CCOC(c1ccccc1)c1ccc(Br)cc1 (stereo unspecified),Potency,[1],inactive
same,Potency,[2],inactive
same,Potency,[3],inactive
same,Potency,[4],inactive
same,Potency,[5],inactive
same,Potency,[6],inactive
same,Potency,[10],inactive
same,Potency,[9],inactive
same,Potency,[8],inactive
C[N+]1(C)CCC(OC(=O)C(O)(c2ccccc2)C2CCCC2)C1 (stereo unspecified),Potency,[1],inactive
same,Potency,[2],inactive
same,Potency,[3],inactive
same,Potency,[4],inactive
same,Potency,[5],inactive
same,Potency,[6],inactive
same,Potency,[7],inactive
same,Potency,[8],inactive
CCO[Si](CCCCl)(OCC)OCC,Potency,[1],inactive
same,Potency,[2],inactive
same,Potency,[3],inactive
same,Potency,[4],inactive
same,Potency,[5],inactive
same,Potency,[6],inactive
same,Potency,[7],inactive
same,Potency,[8],inactive
CCOC(=O)Cc1cccc2ccccc12,Potency,[1],inactive
same,Potency,[2],inactive
same,Potency,[3],inactive
same,Potency,[4],inactive
same,Potency,[5],inactive
same,Potency,[6],30.6 µM (active)
same,Potency,[10],inactive
same,Potency,[9],inactive
C=C(C)C(=O)OCCO,Potency,[1],inactive
same,Potency,[2],inactive
same,Potency,[3],inactive
same,Potency,[4],inactive
same,Potency,[5],inactive
same,Potency,[6],inactive
same,Potency,[7],inactive
same,Potency,[8],inactive
CC1(c2ccccc2)OC(C(=O)O)=CC1=O (stereo unspecified),Potency,[1],inactive
same,Potency,[2],inactive
same,Potency,[3],inactive
same,Potency,[4],inactive
same,Potency,[5],inactive
same,Potency,[6],inactive
same,Potency,[7],inactive
same,Potency,[8],inactive
C/C=C/C(=O)CC,"viability change, negative = cytotoxic",[1],3.2% [at 19 µM]
same,"activity change, negative = inhibition",[2],3.1% [at 23.6 µM]
same,"viability change, negative = cytotoxic",[3],4.38% [at 19 µM]
same,"activity change, negative = cytotoxicity",[4],0.0894% [at 19 µM]
same,"activity, negative = inhibition",[5],-5.29% [at 19 µM]
same,Potency,[6],inactive
same,"viability change, negative = cytotoxic",[7],7.3% [at 19 µM]
same,activation,[8],-10.5% [at 19 µM]
O=C(O)C1(C(=O)Nc2ccc(Cl)cc2Cl)CC1,Potency,[1],inactive
same,Potency,[2],6.33 µM (active)
same,Potency,[3],inactive
same,Potency,[4],inactive
same,Potency,[5],inactive
same,Potency,[6],13.7 µM (active)
same,Potency,[7],inactive
same,Potency,[8],inactive
O=C(NCCO[N+](=O)[O-])c1cccnc1,Potency,[1],inactive
same,Potency,[2],inactive
same,Potency,[3],inactive
same,Potency,[4],inactive
same,Potency,[5],inactive
same,Potency,[6],inactive
same,Potency,[7],inactive
same,Potency,[8],inactive
CC1OC(=O)C(C)OC1=O (stereo unspecified),Potency,[1],inactive
same,Potency,[2],inactive
same,Potency,[3],inactive
same,Potency,[4],inactive
same,Potency,[5],inactive
same,Potency,[6],inactive
same,Potency,[7],inactive
same,Potency,[8],inactive
C[C@@H]1C[C@H]2[C@@H]3CCC4=CC(=O)C=C[C@]4(C)[C@@]3(F)[C@@H](O)C[C@]2(C)[C@@]1(O)C(=O)COC(=O)c1ccncc1,Potency,[1],inactive
same,Potency,[2],inactive
same,Potency,[3],inactive
same,Potency,[4],inactive
same,Potency,[5],inactive
same,Potency,[6],inactive
same,Potency,[7],inactive
same,Potency,[8],inactive
CCOc1ccc(O)cc1,Potency,[1],inactive
same,Potency,[2],inactive
same,Potency,[3],inactive
same,Potency,[4],inactive
same,Potency,[5],inactive
same,Potency,[6],inactive
same,Potency,[7],inactive
same,Potency,[8],inactive
CC(CC=O)c1ccccc1 (stereo unspecified),Potency,[1],inactive
same,Potency,[2],inactive
same,Potency,[3],inactive
same,Potency,[4],inactive
same,Potency,[5],inactive
same,Potency,[6],inactive
same,Potency,[7],inactive
same,Potency,[8],inactive
CC(=O)OC[C@H]1O[C@@H](n2ncc(=O)[nH]c2=O)[C@H](OC(C)=O)[C@@H]1OC(C)=O,Potency,[1],inactive
same,Potency,[2],inactive
same,Potency,[3],inactive
same,Potency,[4],inactive
same,Potency,[5],inactive
same,Potency,[6],inactive
same,Potency,[7],inactive
same,Potency,[8],inactive
COc1ccc(-c2nc3ccc(C4=NNC(=O)CC4C)cc3[nH]2)cc1 (stereo unspecified),Potency,[1],13.3 µM (active)
same,Potency,[2],8.71 µM (active)
same,Potency,[3],inactive
same,Potency,[4],inactive
same,Potency,[5],inactive
same,Potency,[6],3.76 µM (active)
same,Potency,[10],inactive
same,Potency,[9],8.41 µM (active)
same,Potency,[8],9.44 µM (active)
COc1cc2nc(N3CCN(C(=O)C4COc5ccccc5O4)CC3)nc(N)c2cc1OC (stereo unspecified),Potency,[1],29.8 µM (active)
same,Potency,[2],inactive
same,Potency,[3],inactive
same,Potency,[4],inactive
same,Potency,[5],inactive
same,Potency,[6],inactive
same,Potency,[8],inactive
O=C(OCCc1ccccc1)c1ccccc1,Potency,[1],inactive
same,Potency,[2],1 µM (active)
same,Potency,[3],inactive
same,Potency,[4],inactive
same,Potency,[5],inactive
same,Potency,[6],inactive
same,Potency,[8],inactive
COC(=O)c1ccc(I)cc1S(=O)(=O)NC(=O)Nc1nc(C)nc(OC)n1,Potency,[1],inactive
same,Potency,[2],inactive
same,Potency,[3],inactive
same,Potency,[4],inactive
same,Potency,[5],inactive
same,Potency,[6],inactive
same,Potency,[8],inactive
CCOC(=O)C(O)c1ccccc1 (stereo unspecified),Potency,[1],inactive
same,Potency,[2],inactive
same,Potency,[3],inactive
same,Potency,[4],inactive
same,Potency,[5],inactive
same,Potency,[6],inactive
same,Potency,[10],inactive
same,Potency,[9],inactive
same,Potency,[8],inactive
C[C@H]1C[C@H]2[C@@H]3CCC4=CC(=O)C=C[C@]4(C)[C@@]3(Cl)[C@@H](O)C[C@]2(C)[C@@]1(O)C(=O)CO,Potency,[1],inactive
same,Potency,[2],inactive
same,Potency,[3],inactive
same,Potency,[4],inactive
same,Potency,[5],inactive
same,Potency,[6],inactive
same,Potency,[9],inactive
same,Potency,[8],inactive
CCCCCCCN,Potency,[1],inactive
same,Potency,[2],inactive
same,Potency,[3],inactive
same,Potency,[4],inactive
same,Potency,[5],inactive
same,Potency,[6],inactive
same,Potency,[7],inactive
same,Potency,[8],inactive
